Measured values taken from PubChem BioAssay.
Activity calls are given as the source filed them.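 Rule for the calls, unless noted: active = inhibition at or above 50% at 10 µM; inactive = inhibition below 50%.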

How the values were obtained:
[1] = inhibitors of TNFa-induced NFkB p65 translocation, primary screen, imaging, HUVEC, MLSMR starter and 10KST1 sets (AID 438;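 active = inhibition above 20% together with a positive visual image hit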;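 note: compound added about 3h40 before a 20 min TNFalpha stimulation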;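 for inhibition: signal is the nuclear over cytoplasmic p65 intensity ratio per well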); conditions: HUVEC TNFa-induced p65 nuclear translocation; cell count: measured here: nuclei count (cytotoxicity indicator), at 2.08 µM; inhibition: at 2 µM, stronger effect = higher value, 0% TNFa-plus-vehicle, 100% no-TNFa wells
[2] = reduction of polyQ htt aggregates in cells – imaging, exon1htt(103Q)mCFP cells, high-content imaging, primary screen (AID 483;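 active = visual image review flags a hit and inhibition of aggregation exceeds 20%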;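 note: compound exposure lasted 3 days before fixation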;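 for nuclei count: percent of the per-plate median nuclei count of sample wells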); conditions: exon1htt(103Q)mCFP cell line, aggregate imaging, at 2 µM; inhibition of aggregation: stronger effect = higher value; nuclei count: measured here: cell count, toxicity
[3] = endothelial E-selectin expression blockers – imaging, HUVEC, immunofluorescence, MLSMR starter and 10KST1 sets, primary screen (AID 487;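 active = visually confirmed hit in the image check and inhibition above 20%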;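 for inhibition: signal is fraction of cell area covered by stained E-selectin grains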;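 for nuclei count: 100% = median nuclei count of all wells on the same plate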); conditions: HUVEC TNFalpha-induced E-selectin immunofluorescence imaging, at 2 µM; inhibition: stronger effect = higher value; nuclei count: measured here: cell number, toxicity
[4] = molecular target: Voltage-gated potassium channel subunit beta-2 (Rattus norvegicus) (UniProt P62483); test: inhibitors of rat Kvbeta2 reductase activity – biochemical, NADPH fluorescence, primary screen (AID 622;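 active = fluorescence slope higher than the sample average by over 3 SD, cut at about -0.22 in these data, passing the limit was not always enough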;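 note: slope of raw intensity against log time taken from 70 to 1610 s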); conditions: recombinant KvBeta, 4-cyanobenzaldehyde reduction, at 10 µM, stronger effect = higher value
[5] = molecular target: Voltage-gated potassium channel subunit beta-2 (Rattus norvegicus) (UniProt P62483); test: enhancers of rat Kvbeta2 NADPH turnover – biochemical, NADPH fluorescence, primary screen (AID 623;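 active = NADPH fluorescence slope more negative than the mean of all samples by about 3 SD, 99.7% confidence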;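 note: fluorescence intensity change per second fitted from 20 to 320 s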); conditions: Recombinant KvBeta, NADPH fluorescence decrease slope, 10 min; at 10 µM; stronger effect = lower value
[6] = molecular target: Alpha-2C adrenergic receptor (Homo sapiens) (UniProt P18825); test: compounds altering alpha2C-coupled GIRK flux – cell-based, HEK293 alpha2C/GIRK1/2, thallium flux, primary screen (AID 624;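 active = fluorescence slope after compound addition differing from the mean of all screened samples at 99.7% confidence, in either direction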;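 note: slope of fluorescence ratio to pre-addition baseline per second over 15 to 24 s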); conditions: thallium flux BTC fluorescence, at 10 µM, actives lie on both sides
[7] = blockers of RIG-like receptor reporter activation – cell-based, Sendai virus stimulus, luciferase, 10K MLSCN set, TLR/RLR signaling modifier project, primary screen (AID 602276); conditions: HEK293 RL24 IRF3 luciferase reporter, at 10 µM, stronger effect = higher value;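 note: firefly luciferase from ISG56 promoter only with Renilla not read in this screen; 0% = Sendai virus plus DMSO and 100% = medium plus DMSO without virus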
[8] = TLR3 IRF3 reporter activation blockers – cell-based, poly I:C stimulus, luciferase, 10K MLSCN set, primary screen (AID 602277;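 active = inhibition of the reporter signal at or above 50%; inactive = inhibition below 50%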); conditions: HEK293-TLR3 RL24 IRF3 luciferase reporter, at 10 µM, stronger effect = higher value

Chain of Alpha-2C adrenergic receptor (Homo sapiens) (P18825 whole entry, looked up): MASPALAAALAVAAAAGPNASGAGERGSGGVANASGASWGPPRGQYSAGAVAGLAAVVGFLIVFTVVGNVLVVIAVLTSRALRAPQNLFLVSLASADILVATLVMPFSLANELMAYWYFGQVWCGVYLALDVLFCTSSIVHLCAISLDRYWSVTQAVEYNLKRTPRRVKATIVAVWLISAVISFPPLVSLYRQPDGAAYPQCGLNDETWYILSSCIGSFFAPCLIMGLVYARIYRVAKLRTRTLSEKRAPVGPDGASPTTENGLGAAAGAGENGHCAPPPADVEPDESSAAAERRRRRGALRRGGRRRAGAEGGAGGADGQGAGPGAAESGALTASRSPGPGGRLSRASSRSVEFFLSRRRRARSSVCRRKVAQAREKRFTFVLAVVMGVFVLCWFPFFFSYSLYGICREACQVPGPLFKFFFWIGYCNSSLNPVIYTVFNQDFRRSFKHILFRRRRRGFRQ
Chain of Voltage-gated potassium channel subunit beta-2 (Rattus norvegicus) (P62483 whole entry, looked up): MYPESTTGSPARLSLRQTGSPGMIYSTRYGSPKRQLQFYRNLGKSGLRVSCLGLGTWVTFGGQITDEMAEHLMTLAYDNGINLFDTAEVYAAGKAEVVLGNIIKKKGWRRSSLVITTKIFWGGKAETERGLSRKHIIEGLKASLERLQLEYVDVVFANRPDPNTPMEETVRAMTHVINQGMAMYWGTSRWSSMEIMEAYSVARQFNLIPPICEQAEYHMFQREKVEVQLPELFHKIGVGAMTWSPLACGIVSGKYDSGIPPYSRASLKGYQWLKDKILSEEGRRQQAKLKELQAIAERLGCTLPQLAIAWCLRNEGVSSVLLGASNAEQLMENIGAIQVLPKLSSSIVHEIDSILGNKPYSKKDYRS

Structure (SMILES)	cell count [1]	inhibition [1]	inhibition of aggregation [2]	nuclei count [2]	inhibition [3]	nuclei count [3]	fluorescence slope [4]	NADPH fluorescence slope [5]	slope [6]	inhibition [7]	inhibition [8]
Cc1ccc(/C=c2\sc3nc(-c4ccccc4Br)nn3c2=O)o1	277	-5% (inactive)	39.3% (active)	92.3%	-9.5% (inactive)	94.1%	-0.577 (inactive)	-5.1e-05 (inactive)	0.00296 (inactive)	12.3% (inactive)	18.9% (inactive)
Cc1cc(C)c2ccc(N)nc2c1O	408	0.1% (inactive)	22.6% (inactive)	6.8%	41.6% (inactive)	107%	-0.462 (inactive)	-5e-05 (inactive)	0.00457 (inactive)	21% (inactive)	29.8% (inactive)
COc1ccc(C(=O)N2CCN(S(=O)(=O)c3cc(Cl)ccc3OC)CC2)cc1	398	7.3% (inactive)	-29.4% (inactive)	64.6%	-74.2% (inactive)	106%	-0.368 (inactive)	-2.2e-05 (inactive)	0.00259 (inactive)	16.1% (inactive)	18% (inactive)
COc1ccc(C(=O)NCCn2ccc3ccccc32)c(OC)c1	280	-2.5% (inactive)	0.8% (inactive)	80.1%	-40.8% (inactive)	95.6%	-0.608 (inactive)	6.8e-06 (inactive)	0.00591 (inactive)	1.44% (inactive)	-24.1% (inactive)
COc1ccc(CNc2oc(-c3ccccc3)nc2C#N)cc1	458	5% (inactive)	-12.2% (inactive)	99.5%	-19.4% (inactive)	67.2%	-0.523 (inactive)	2.8e-05 (inactive)	0.00683 (inactive)	-29.8% (inactive)	-35.1% (inactive)
CCOc1cc(NC(=O)c2ccco2)c(OCC)cc1NC(=O)Cc1cccc(OC)c1	592	-14.5% (inactive)	-4.3% (inactive)	107%	22.4% (inactive)	102%	-0.397 (inactive)	-5.1e-05 (inactive)	0.00431 (inactive)	-6.51% (inactive)	-45.9% (inactive)
O=C(c1ccc(Cl)cc1)N1CCCCC(Sc2nnc(-c3ccc4c(c3)OCO4)o2)C1=O (stereo not drawn)	505	-13.7% (inactive)	14.1% (inactive)	93.7%	-71.6% (inactive)	145%	-0.624 (inactive)	-3.6e-05 (inactive)	0.00978 (inactive)	-180% (inactive)	92% (active)
O=C(O)CN1C(=O)CNC1=O	249	8.5% (inactive)	-1.9% (inactive)	60.7%	-66.2% (inactive)	119%	-0.519 (inactive)	9.8e-06 (inactive)	0.00529 (inactive)	3.07% (inactive)	24% (inactive)
CCOc1cc(C(=O)N(C)Cc2cc3ccccc3[nH]c2=O)cc(OCC)c1OCC	376	0.6% (inactive)	22.5% (inactive)	87.4%	-205% (inactive)	196%	-0.325 (inactive)	-5e-05 (inactive)	0.00465 (inactive)	11.9% (inactive)	18.9% (inactive)
CSCCC(C(=O)Nc1ccc2c(c1)OCO2)N1C(=O)c2ccccc2C1=O (stereo not drawn)	632	3.8% (inactive)	-16.3% (inactive)	96.3%	-138% (inactive)	107%	-0.61 (inactive)	-7.2e-06 (inactive)	0.006 (inactive)	9.29% (inactive)	22% (inactive)
Cc1ccc(S(=O)(=O)NCCN2CCOCC2)cc1C	408	-14.3% (inactive)	21.7% (inactive)	92.2%	31.4% (inactive)	86.3%	-0.611 (inactive)	1.4e-07 (inactive)	0.00599 (inactive)	13.7% (inactive)	26.5% (inactive)
Cc1ccc(C(C)n2cc(C(=O)NCCN3CCN(C)CC3)nn2)cc1 (stereo not drawn)	429	12.1% (inactive)	-6.7% (inactive)	117%	-7.3% (inactive)	119%	-0.575 (inactive)	-1.3e-05 (inactive)	0.00588 (inactive)	3.51% (inactive)	7.62% (inactive)
Cn1c(/C=N/n2cnnc2)nc2ccccc21	448	3.5% (inactive)	-4.4% (inactive)	114%	-12.1% (inactive)	123%	-0.0404 (active)	-7e-06 (inactive)	0.00495 (inactive)	6.17% (inactive)	35.3% (inactive)
COc1ccc(C(=O)Nc2ccc(C)cn2)c(OC)c1	283	14.7% (inactive)	-14.1% (inactive)	79%	-3.2% (inactive)	101%	-0.469 (inactive)	-3.9e-05 (inactive)	0.00731 (inactive)	-3.57% (inactive)	53.3% (active)
Cc1ccc2c(c1)CCCN2C(=O)Nc1ccc2c(c1)OCO2	365	-0.8% (inactive)	-9.3% (inactive)	102%	-34.4% (inactive)	102%	-0.592 (inactive)	-4.4e-05 (inactive)	0.00347 (inactive)	13.6% (inactive)	14.5% (inactive)
COc1ccc(CCNC(=O)c2cnc3scc(C)n3c2=O)cc1OC	573	-5.3% (inactive)	-6% (inactive)	82.6%	19.7% (inactive)	86.4%	-0.411 (inactive)	-6.2e-05 (inactive)	0.00579 (inactive)	6.05% (inactive)	33.9% (inactive)
Cn1c(=O)c2c(nc(SCC(=O)NCc3ccco3)n2C)n(C)c1=O	616	1.7% (inactive)	19% (inactive)	78.5%	-63.1% (inactive)	100%	-0.611 (inactive)	1.2e-05 (inactive)	0.00578 (inactive)	3.04% (inactive)	5.37% (inactive)
Cc1ccc(CCNC(=O)C2CCN(S(=O)(=O)c3c(C)nn(C)c3C)CC2)cc1	621	6.1% (inactive)	-21.9% (inactive)	105%	-8.4% (inactive)	116%	-0.618 (inactive)	-5.1e-06 (inactive)	0.00762 (inactive)	-5.1% (inactive)	6.19% (inactive)
CC(CCc1ccccc1)NCc1ccncc1 (stereo not drawn)	564	3% (inactive)	-1.8% (inactive)	109%	-75.4% (inactive)	130%	-0.409 (inactive)	-1.4e-05 (inactive)	0.00748 (inactive)	12.9% (inactive)	23.5% (inactive)
Cc1ccc(SC(C)c2nc(-c3ccccc3)no2)cc1 (stereo not drawn)	283	-7.5% (inactive)	8.1% (inactive)	105%	51.9% (active)	42.1%	-0.416 (inactive)	-4.5e-05 (inactive)	0.00449 (inactive)	-11.7% (inactive)	-42.5% (inactive)
O=C(CSc1n[nH]c(-c2cccs2)n1)N1CCN(S(=O)(=O)c2ccccc2)CC1	785	13.3% (inactive)	4.1% (inactive)	104%	-77% (inactive)	140%	-0.639 (inactive)	3e-05 (inactive)	0.0053 (inactive)	17% (inactive)	28.7% (inactive)
O=C(c1ccc(COc2c(F)c(F)c(F)c(F)c2F)o1)N1CCOCC1	701	2.8% (inactive)	26.7% (inactive)	79.8%	-25% (inactive)	105%	-0.58 (inactive)	-3.8e-05 (inactive)	0.0055 (inactive)	10.5% (inactive)	33.9% (inactive)
O=C(OCc1ccccc1F)c1ccc2c(c1)OCCO2	372	3.4% (inactive)	-14.1% (inactive)	103%	-0.9% (inactive)	90.8%	-0.448 (inactive)	-8.7e-06 (inactive)	0.00627 (inactive)	-0.266% (inactive)	-113% (inactive)
CCCCOc1ccc(C2C3CN(C(=O)OCC)CC=C3C(C#N)=C(N)C2(C#N)C#N)cc1OC (stereo not drawn)	645	-26.7% (inactive)	-9.8% (inactive)	106%	-44.7% (inactive)	115%	-0.476 (inactive)	-2.9e-05 (inactive)	0.0065 (inactive)	14.6% (inactive)	19.7% (inactive)
O=C(NCCc1ccccn1)c1ccc(COc2ccccc2)o1	450	-26.3% (inactive)	8.3% (inactive)	93.3%	-39.9% (inactive)	156%	-0.449 (inactive)	-4.6e-05 (inactive)	0.00624 (inactive)	3.41% (inactive)	-2.41% (inactive)
CCN(CC)S(=O)(=O)c1cccc(-c2nnc(SCC(N)=O)n2CCc2ccccc2)c1	635	-4.4% (inactive)	-2.2% (inactive)	105%	-32.3% (inactive)	125%	-0.592 (inactive)	-8.5e-06 (inactive)	0.00663 (inactive)	7.68% (inactive)	11.1% (inactive)
C/C(=C\c1ccco1)C1C(C#N)=C(N)OC2=C1C(=O)CC(C)(C)C2 (stereo not drawn)	595	-9.1% (inactive)	11.6% (inactive)	96.3%	-87.8% (inactive)	106%	-0.303 (inactive)	-6.3e-05 (inactive)	0.00426 (inactive)	15.4% (inactive)	18.7% (inactive)
O=C(CN1C(=O)C2C3C=CC(C3)C2C1=O)NCc1ccc2c(c1)OCO2 (stereo not drawn)	421	7.5% (inactive)	8.3% (inactive)	102%	-109% (inactive)	104%	-0.601 (inactive)	1.2e-05 (inactive)	0.00636 (inactive)	-4.21% (inactive)	6.98% (inactive)
